Data on 28 molecules can be found in PubChem BioAssay AID1851 (National Center for Advancing Translational Sciences (NCATS), 2009).

Hit rate of the full screen: of about 16,000 compounds, about 4,000 (25%) were called active. Inconclusive results (about 26%) are left out. The list is a sample of the results. A number with no mark means an inactive call. The call rests on the fitted dose curve; in most records, active means well fitted curve in the direction sought with a large enough effect; inconclusive means small, poorly fitted or top-dose-only effect, or effect the other way; inactive means no such curve, though single readings can be large or run the other way.
On the % scale 0 is the no-effect control and ±100 the full control effect.

In the experiment the target is Cytochrome P450 2C9 (Homo sapiens) (UniProt P11712). Put plainly: Cytochrome panel assay with activity outcomes. The note with it: recombinant CYP, pro-luciferin dealkylation, luminescence, p450-cyp2c9; series mostly up to 57.1 µM.
Cytochrome P450 2C9 (Homo sapiens), sequence (P11712 whole entry, looked up): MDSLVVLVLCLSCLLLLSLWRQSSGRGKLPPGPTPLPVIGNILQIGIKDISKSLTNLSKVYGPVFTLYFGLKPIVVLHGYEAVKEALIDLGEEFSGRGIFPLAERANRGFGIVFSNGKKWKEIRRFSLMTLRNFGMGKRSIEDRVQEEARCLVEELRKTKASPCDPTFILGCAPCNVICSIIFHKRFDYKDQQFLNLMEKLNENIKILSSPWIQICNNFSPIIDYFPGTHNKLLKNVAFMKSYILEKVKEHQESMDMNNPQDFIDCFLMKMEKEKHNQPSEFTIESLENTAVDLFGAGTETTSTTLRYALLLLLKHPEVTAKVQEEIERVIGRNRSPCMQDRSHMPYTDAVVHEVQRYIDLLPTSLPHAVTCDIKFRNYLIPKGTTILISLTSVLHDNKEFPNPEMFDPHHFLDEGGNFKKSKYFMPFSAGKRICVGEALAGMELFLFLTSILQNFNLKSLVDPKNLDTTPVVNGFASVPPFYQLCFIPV
As for `CC(NC(=O)c1ccc(Cn2cc([N+](=O)[O-])cn2)o1)c1ccccc1` (stereo unspecified), the AC50 was 6.31 µM (active).

As for `CNCCCC1c2ccccc2C=Cc2ccccc21`, the AC50 entry is “inactive”.

On to `COc1ccc(Oc2ncc3nc(-c4ccc(Cl)cc4)c(=O)n(C)c3n2)cc1`, for which the AC50 entry was “inactive”.

In the case of `CS(=O)(=O)Nc1cccc(-c2cncnc2-n2ccnc2)c1`, the activity, negative = inhibition was 10.1% [at 2.29 µM].

On to `C[C@@H](C(=O)NCc1ccccn1)[C@H]1C[C@]1(C)[C@H](NC(=O)OCc1ccccc1)c1ccccc1`, for which the concentration at half-maximal activity (AC50) was 10 µM (active).

With `COc1ccc(CNc2cc(-c3cccnc3)ncn2)c(OC)c1`, the activity, negative = inhibition is 17.1% [at 2.29 µM].

Regarding `CCCCCCCC/C=C\CCCCCCCC(=O)NCc1ccc(O)c(OC)c1`, the AC50 result was “inactive”.

For the molecule `COc1cccc(Nc2ncc3nc(-c4ccc(F)cc4)c(=O)n(C)c3n2)c1`, the AC50 result was “inactive”.

In the case of `Cc1ncc2c(c1O)COP(=O)(O)OC2`, the AC50 entry is “inactive”.

Consider `O=C(CCN1CCc2ccccc2C1)Nc1ccc(F)cc1`, for which the AC50 result is “inactive”.

`CC[C@H]1C2=C3C(CC[C@H]4C(OCc5ccc(F)cc5C(F)(F)F)OC[C@](C)([C@@H]34)N(C(=O)OC(C)(C)C)C2)C(COC)C1COC` (stereo partly specified): the AC50 result is “inactive”.

With `Oc1cccc2ccc(SSc3ccc4cccc(O)c4n3)nc12`, the half-maximal activity concentration (AC50) is 1.58 µM (active).

For the molecule `Cc1cc(C)cc(N(CC(=O)NCCSc2ccccn2)S(=O)(=O)c2ccccc2)c1`, the AC50 was 0.282 µM (active).

Regarding `CCNc1ncc2nc(-c3cccs3)c(=O)n(C[C@H]3CCCO3)c2n1`, the AC50 result was “inactive”.

Regarding `CCOC(=O)n1ccn(C)c1=S`, the AC50 entry is “inactive”.

Consider `N[C@@H](Cc1cnc[nH]1)C(=O)O`, for which the AC50 entry is “inactive”.

For `N#CCCn1c(=O)c(-c2ccccc2)nc2cnc(Nc3ccccc3)nc21`, the AC50 result is “inactive”.

On to `Cc1nnc(-c2cccc(Br)c2)c2cn(-c3ccc(Br)cc3)nc12`, for which the AC50 was 2 µM (active).

Take `NC(N)=NC(=O)c1nc(Cl)c(N2CCCCCC2)nc1N`: the AC50 entry is “inactive”.

As for `CCOC(=O)C(C(=O)NCc1ccc(C)cc1)c1ncc(C(F)(F)F)cc1Cl` (stereo unspecified), the AC50 result is “inactive”.

Consider `Cc1cccc(OC2(c3ccccc3)OC(=O)c3ccccc32)c1C` (stereo unspecified), for which the half-maximal activity concentration (AC50) was 3.16 µM (active).

Consider `CCN(CC)S(=O)(=O)c1ccc(OC)c(NC(=O)CSc2ccccc2)c1`, for which the half-maximal activity concentration (AC50) was 2.51 µM (active).

On to `OCCN=c1cc(-c2ccccc2)oc2ccc(Cl)cc12`, for which the concentration at half-maximal activity (AC50) was 2 µM (active).

For `COc1ncc2nc(-c3ccccc3)c(=O)n(-c3ccccc3)c2n1`, the AC50 entry is “inactive”.

Take `CCCn1nc2cc(C(=O)NCc3ccccc3OC)ccc2c1OCC`: the AC50 entry was “inactive”.

Turning to `CCNc1ncc2nc(-c3ccc(Cl)cc3)c(=O)n(C3CC3)c2n1`, the AC50 entry is “inactive”.

Take `CN(C)c1ncc2nc(-c3cc(F)cc(F)c3)c(=O)n(Cc3cccs3)c2n1`: the AC50 entry is “inactive”.

In the case of `O=C(NCCNC[C@@H](O)COc1ccc(O)cc1)N1CCOCC1`, the AC50 entry is “inactive”.

In general, AC50 refers to the midpoint of the concentration-response curve, whichever way the signal moves.
